Results taken from PubChem BioAssay AID2546 (National Center for Advancing Translational Sciences (NCATS), 2010).
Hit rate of the full screen: of about 310,000 compounds, about 11,000 (3.5%) were called active. Roughly 8% stayed inconclusive and do not appear here. The call rests on the fitted dose curve; in most records, active means well fitted inhibition curve with a large enough effect; inconclusive means small, poorly fitted or top-dose-only effect, or effect the other way; inactive means flat fitted curve, though single readings scatter. The full list was thinned out, with actives kept by preference.

Test: VP16 counterscreen qHTS for inhibitors of ROR gamma transcriptional activity;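 further: Gal4-VP16 expression switched on by copper sulfate through the metallothionein promoter; nearly all actives have a fitted effect of over 50% in size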
Settings: Drosophila S2 Gal4-VP16 UAS-luciferase, luminescence, 20 h; series mostly up to 53.6 µM; activity, negative = inhibition: at the top concentration
On the % scale 0 is the no-effect control and ±100 the full control effect; potency means the concentration at half of the fitted maximal effect.

Compound | activity, negative = inhibition | Potency
Cc1cc(/C=N/NC(=O)CC2(C)OCCO2)c(C)n1-c1ccc(Cl)c(Cl)c1 | – | 12.6 µM (active)
COc1ccccc1NC(=S)N1CCN(C(c2ccccc2)c2ccccc2)CC1 | – | 20 µM (active)
FC(F)(F)c1nnc2c3ccccc3c(Cl)nn12 | -10.7% (inactive) | –
CC(C)Cc1nnc(NC(=O)CN2C(=O)NC3(CCCCC3)C2=O)s1 | -2.73% (inactive) | –
S=C(NCCCc1ccccc1)Nc1ccc(Br)cc1 | – | 10 µM (active)
CSC(=S)N/N=C/c1c[nH]c2ccccc12 | – | 0.891 µM (active)
O=C(Nc1cccc(S(=O)(=O)N2CCCCC2)c1)c1ccc2c(c1)OCO2 | -9.48% (inactive) | –
COc1ccc(C)cc1Nc1nc(-c2c(C)[nH]c3ccccc23)cs1 | -9.12% (inactive) | –
CC(=O)Nc1ccc(-c2nc3ccccc3o2)cc1 | -15.3% (inactive) | –
CC1=NN(C(=O)c2ccc(Br)cc2)C(O)(c2ccccc2)C1 (stereo unspecified) | -2.82% [at 10 µM] (inactive) | –
CCNC(=S)N(CCN(CC)CC)Cc1cc2cc3c(cc2[nH]c1=O)OCCO3 | 6.76% (inactive) | –
Cc1ccc(Nc2nc(N)nc(CSc3nnc(C)s3)n2)cc1 | 5.43% (inactive) | –
CCCSc1nc2sc3c(c2c(=O)n1-c1ccc(OC)cc1)CCN(C)C3 | -0.0853% (inactive) | –
O=C(OC1CCOC1=O)c1ccc(-c2nc3ccccc3s2)s1 (stereo unspecified) | – | 1 µM (active)
COc1ccccc1Oc1ccc(S(=O)(=O)Nc2cccnc2)cc1 | – | 17.8 µM (active)
COc1ccc(C2CC(c3ccccc3)Nc3ncnn32)cc1 (stereo unspecified) | 4.97% (inactive) | –
CCOc1ccccc1-c1cc(C(=O)N/N=C(\C)c2cccnc2)c2ccccc2n1 | -21% (inactive) | –
O=C(NNC(=S)Nc1ccccc1)c1cccc(S(=O)(=O)N2CCOCC2)c1 | 2.35% (inactive) | –
Cc1cc(C)c(NC(=O)CN2CCCCCC2)c(C)c1 | -15.9% (inactive) | –
COc1ccccc1-c1nc(SC)n[nH]1 | -7.16% (inactive) | –
CN1C(=O)CN2CCc3ccccc3C2c2cc(Cl)ccc21 (stereo unspecified) | -3.01% (inactive) | –
CCOC(=O)C1CCN(C(=O)COc2cccc3ccccc23)CC1 | 8.47% (inactive) | –

Compound | activity, negative = inhibition | Potency
COc1ccccc1OCc1ccc(C(=O)NC(C)c2ccccc2)o1 (stereo unspecified) | -3% (inactive) | –
COc1cc(/C=N/NC(=O)c2cccnc2)ccc1OC(=O)c1cccc(Br)c1 | -17.9% (inactive) | –
O=C(Nc1ccccc1)Nc1nc2ccccc2s1 | -14% (inactive) | –
O=C(CSCC(=O)Nc1cccc([N+](=O)[O-])c1)Nc1ccccc1 | 9.32% (inactive) | –
COc1ccc(CC(=O)N[C@@H](CCSC)c2nc3ccccc3[nH]2)cc1 | -4.35% (inactive) | –
COc1ccc(S(=O)(=O)Nc2ccc(O)c(Sc3nc4ccccc4s3)c2)cc1 | -20.8% (inactive) | –
COc1cc(OC)c(C(=O)NCc2ccc3c(c2)OCO3)cc1OC | 15.5% (inactive) | –
COc1ccc(OC)c(CCNC(=O)CCn2ccc3cc(S(=O)(=O)N4CCCC4)ccc32)c1 | -2.74% (inactive) | –
O=C(CSc1nc2ccccc2s1)Nc1ccc(C(=O)O)cc1 | -0.471% (inactive) | –
COc1cccc(/C=N/Nc2ncc(C(F)(F)F)cc2Cl)c1O | – | 3.16 µM (active)
CC(C)c1ccc(C2C(C(=O)c3ccco3)=C(O)C(=O)N2CC2CCCO2)cc1 (stereo unspecified) | 15.4% (inactive) | –
CCn1c(NCCc2ccc(OC)c(OC)c2)nc2c1c(=O)n(C)c(=O)n2C | -6.82% (inactive) | –
CCOc1ccc(NC(=O)C(C)N2C(=O)c3ccccc3C2=O)cc1 (stereo unspecified) | -3.04% (inactive) | –
COc1ccc(CCNC(=O)CSCc2ccc(Br)cc2)cc1OC | 1.85% (inactive) | –
COc1ccc(NC(=O)CN(C)C(=O)CNC(=O)C2CCCCC2)cc1 | 0.357% (inactive) | –
Clc1ccc(-c2nnc(SCc3nc4ccccc4s3)o2)cc1 | 24.3% (inactive) | –
c1c2c(cc3sc(N4CCCCC4)nc13)OCCO2 | – | 1.26 µM (active)
O=C(N/N=C/c1c[nH]c2ccccc12)c1cc2ccccc2o1 | -4.97% (inactive) | –
CC(=O)Nc1ccc(S(=O)(=O)Oc2ccc(/C=N/N=C3/NC(=O)C(CC(=O)O)S3)cc2)cc1 (stereo unspecified) | -5.43% (inactive) | –
CC(=O)NC(=S)Nc1ccc(NC(=S)NC(=O)c2ccc([N+](=O)[O-])cc2)cc1 | -20.7% (inactive) | –
O=C(OCc1ccc(Br)cc1)c1cccc(-c2nnc(-c3ccccc3)o2)c1 | -23.9% (inactive) | –
Cc1ccc(CNC(=O)Cc2cn(C)c3ccccc23)cc1 | -17.6% (inactive) | –

Compound | activity, negative = inhibition | Potency
CCC(=O)c1cn(CCOc2ccccc2OC)c2ccccc12 | – | inactive
COCCN(CCOC)C(=S)Nc1ccccc1Cl | -1.05% (inactive) | –
COc1ccc(CS(=O)/C(Cl)=C(/Cl)C(=O)Nc2ccc(OC)nc2)cc1 (stereo unspecified) | – | 3.98 µM (active)
CC(=O)[C@@]12O[C@@H]1C[C@H]1[C@@H]3CC[C@H]4C[C@@H](O)CC[C@]4(C)[C@H]3CC[C@@]12C | -3.05% (inactive) | –
Cn1c(NC(=O)c2ccccc2)nc2ccccc21 | – | 1.26 µM (active)
O=C1C2C(c3ccccc3)CC=CC2C(c2ccoc2)N1Cc1ccccc1 (stereo unspecified) | -2.18% (inactive) | –
COc1ccc(-c2nc(SCC(=O)N3CCCC3)n[nH]2)cc1 | 0.997% (inactive) | –
COc1cc(/C(=C/c2ccccc2)c2ccccc2)c2c(c1)oc1ccccc12 | 18.4% (inactive) | –
Cc1ccc2cccc(OCCCOc3ccccc3CO)c2n1 | -2.03% (inactive) | –
CN(NS(=O)(=O)c1cccs1)c1ncc(C(F)(F)F)cc1Cl | – | 5.01 µM (active)
NC(=O)C(=O)N/N=C/c1ccc([N+](=O)[O-])o1 | – | 11.2 µM (active)
Cc1c(C)c(C)c(S(=O)(=O)NCCc2ccccn2)c(C)c1C | 12.6% (inactive) | –
Cc1ccc(OCc2n[nH]c(=S)n2-c2ccc(C)cc2)cc1 | -10.9% (inactive) | –
COc1ccc(-c2cc(=O)oc3cc(OCC(=O)N(C)C4CCS(=O)(=O)C4)ccc23)cc1 (stereo unspecified) | -13% (inactive) | –
Cc1cc(Br)ccc1NC(=S)NC1CCCC1 | – | 5.62 µM (active)
CC(=O)Nc1ccc(S(=O)(=O)N2CCC(C(=O)NC3CC3)CC2)cc1 | -7.7% (inactive) | –
CC(C)C[C@@H](NC(=O)[C@H]1CCCN1C(=O)Cc1ccccc1)C(N)=O | -3.88% (inactive) | –
Cc1cccc(C(=O)NNC(=O)c2cccc([N+](=O)[O-])c2)c1 | -2.22% (inactive) | –
N#Cc1cccc(NC(=O)COC(=O)c2ccccc2C(=O)c2ccc(Cl)c([N+](=O)[O-])c2)c1 | – | 7.08 µM (active)
Cc1nn(CC(=O)NCc2ccccn2)c(C)c1[N+](=O)[O-] | 1.72% (inactive) | –
O=C(Nc1ccccc1Cl)Nn1cnnc1 | -1.62% (inactive) | –
CN(Cc1ccccn1)Cc1nc(-c2ccc(Cl)cc2)no1 | -9.46% (inactive) | –
